Among all 2,100 compounds or so, about 650 (31%) were called active. Roughly 16% stayed inconclusive and do not appear here. Some of the results follow. Unmarked numbers belong to inactive results. Calls follow the shape of the dose curve; as a rule, active = well fitted inhibition curve with a large enough effect; inconclusive = small, poorly fitted or top-dose-only effect; inactive = flat fitted curve, though single readings scatter.
Assay: qHTS for inhibitors of Vif-A3G interactions: Cherry picks; also: nearly all actives have a fitted effect of over 80% in size; as to activity, negative = fluorescence increase: % of control where 0% means no effect
Details: HeLa A3G-eYFP + Vif (tagged APOBEC3G with the HIV-1 protein that degrades it), 24 h; Potency: eYFP fluorescence increase; series mostly up to 36.9 µM; activity, negative = fluorescence increase: at the top concentration
Method in brief: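 Cherry-picked compounds tested at several concentrations on A3G-eYFP/Vif HeLa cells for 24 hours; loss of Vif-driven degradation read as eYFP fluorescence by cytometric plate imaging, 488 nm excitation, 500-530 nm emission.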
Potency is read from the fitted curve at half-maximal effect.

| Compound | activity, negative = fluorescence increase | Potency |
| --- | --- | --- |
| Clc1ccsc1-c1csc(-c2cccnc2)n1 | -3.28% | – |
| COc1ccc(C(=O)/C=C/Nc2ccc([N+](=O)[O-])cc2C)c(OC)c1 | – | 11.6 µM (active) |
| O=C(/C=C/c1ccccc1)Nc1ncn[nH]1 | -2.53% | – |
| COc1ccccc1N1CCN(C(=O)c2cc(=O)c3cc(C)ccc3o2)CC1 | -7.42% | – |
| Cc1cccc(NC(=O)/C=C/c2ccc([N+](=O)[O-])s2)c1 | – | 4.11 µM (active) |
| CC(C)N1CCc2c(sc(NC(=O)c3cc4cc([N+](=O)[O-])ccc4s3)c2C(N)=O)C1 | -27.5% [at 46.1 µM] | – |
| COC(=O)c1ccc(NC(=O)CC2Nc3cc(C)c(C)cc3NC2=O)cc1 (centres undefined) | – | 23.1 µM (active) |
| Cc1cc(N2CCN(c3ccc([N+](=O)[O-])c4cccnc34)CC2)c2ccccc2n1 | – | 20.6 µM (active) |
| O=C(Nc1ccc(Cl)cn1)c1cccc(S(=O)(=O)N2CCCCCC2)c1 | -4.99% | – |
| S=C(Nc1ccccc1)N1CCn2c1nc1ccccc12 | -1.43% | – |
| O=C1c2ccccc2-c2onc3c(N4CCN(C5CCCCC5)CC4)cc(NCCO)c1c23 | – | 4.61 µM (active) |
| N#C/C(=C\c1ccccc1[N+](=O)[O-])C(=O)NCc1ccccc1 | 0.838% [at 46.1 µM] | – |
| COc1cccc(C(=O)Nc2ccc(N3CCCC3)cc2)c1 | -6.33% | – |
| COCCNC(=S)NN=C1CCCCCC1 | 13.5% [at 46.1 µM] | – |
| COC(=O)c1sc(NC(=O)c2ccc([N+](=O)[O-])o2)c(C#N)c1C | -13.6% | – |
| CN1CCc2c(sc3c2C(=O)NC(c2ccc(-c4ccc(Cl)cc4)o2)N3)C1 (centres undefined) | – | 11.6 µM (active) |
| COc1ccc(OC)c(NC(=O)Cn2c(=O)n(-c3ccc(Cl)cc3)c(=O)c3c(C)c(C)sc32)c1 | – | 14.6 µM (active) |
| COc1ccc(N(C)S(=O)(=O)c2cccc3cccnc23)c(OC)c1 | 2.33% | – |
| Cc1nnc(N2C(=O)c3cccc4c([N+](=O)[O-])ccc(c34)C2=O)s1 | – | 18.4 µM (active) |
| Cc1ccc(NC(=O)C(=Cc2ccc(C(=O)O)cc2)C(=O)Nc2ccc(C)cc2C)c(C)c1 | -3.15% | – |
| CC(C)(C)OC(=O)NC(Cc1ccccc1)C(=O)N1CCC(C(=O)NCC(=O)Nc2ccc(F)cc2)CC1 (centres undefined) | – | 18.4 µM (active) |
| C1=Cc2ccccc2/C1=C\c1cc2c3c(c1)CCCN3CCC2 | – | 18.4 µM (active) |
| Oc1ccc(-c2nc(-c3ccc(O)c(O)c3)cs2)cc1 | -6.38% | – |
| CN(C)c1ccc(/C=C/c2ccnc3ccccc23)cc1C=O | -27.4% [at 46.1 µM] | – |
| CCOC(=O)c1c(C)oc2ccc(N(C(=O)c3ccncc3)S(=O)(=O)c3ccc(Br)cc3)cc12 | 0.275% [at 46.1 µM] | – |

| Compound | activity, negative = fluorescence increase | Potency |
| --- | --- | --- |
| CC(C)CC[n+]1ccccc1/C=C/c1ccc(N(C)C)cc1 | – | 20.6 µM (active) |
| S=C(Nc1cccc2ccccc12)NN1CCCCCC1 | 10.3% [at 46.1 µM] | – |
| CN(C)c1ccc(/C=C2\C(=N)N3N=C(CC(=O)N4CCCCC4)SC3=NC2=O)cc1 | – | 18.4 µM (active) |
| CC(C)C1C(=O)N(Cc2cn(CCC3OCCCO3)nn2)CCS(=O)(=O)N1Cc1ccc(-c2cccc(CO)c2)cc1 (centres undefined) | -11.4% | – |
| COc1ccc(S(=O)(=O)N2CCCOC2CNC(=O)C(=O)NCCc2ccco2)cc1C (centres undefined) | 0.138% | – |
| Cc1ccc2c(c1)C=CC(C#N)N2C(=O)c1ccccc1 (centres undefined) | -2.86% | – |
| CCc1cc(/C=C/c2ccnc3ccccc23)ccc1N(C)C | – | 18.4 µM (active) |
| COC(=O)C1CCC(=O)N1C(c1ccc(OC)cc1)c1cc(OC)c(OC)c(OC)c1 (centres undefined) | -7.8% | – |
| COc1cc(C2Nc3ccc4ncccc4c3C3=C2C(=O)CCC3)ccc1O (centres undefined) | -1.83% | – |
| Nc1nonc1-c1nc2ccccc2n1CC(=O)Nc1cccc(C(F)(F)F)c1 | – | 25.9 µM (active) |
| Cc1cc2c(cc(C(=O)OCC(=O)NCc3cccs3)n2C(C)C)o1 | -9.64% | – |
| CN(/N=C/c1ccc(N(C)C)cc1)C1=NS(=O)(=O)c2ccccc21 | – | 17.7 µM (active) |
| COC(=O)c1ccccc1NC(=O)C1CC(=O)N(c2ccc(OC)cc2)C1 (centres undefined) | -1.16% | – |
| CCN(C)c1ccc(/C=C/c2ccnc3ccccc23)cc1 | – | 20.6 µM (active) |
| CCOc1ccc(N(C)c2ccc(/C=C3/SC(=S)NC3=O)cc2)cc1 | – | 17.7 µM (active) |
| N#C/C(=C\c1ccc(C(=O)O)cc1)c1nc2sc3c(c2c(=O)[nH]1)CCCC3 | -12.3% [at 46.1 µM] | – |
| CN(C)c1ccc(C=C2SC(=S)N(Cc3ccco3)C2=O)cc1 | – | 2.8 µM (active) |
| O=S(=O)(Nc1nc2ccccc2nc1OCC(F)(F)F)c1cccs1 | 13.5% [at 46.1 µM] | – |
| COC(=O)c1cc(Nc2nc3ccccc3nc2NS(=O)(=O)c2ccc(C)cc2)ccc1Cl | 7.34% [at 46.1 µM] | – |
| CSc1nc(Sc2ccccc2Cl)c2ccccc2n1 | -4.7% | – |
| Cc1cccc(-c2noc(-c3ccc(NCc4ccco4)c([N+](=O)[O-])c3)n2)c1 | – | 16.4 µM (active) |
| Cc1c(NC(=O)c2csc3c2CCCC3)c(=O)n(-c2ccccc2)n1C | -0.126% [at 46.1 µM] | – |
| COc1ccc2oc(-c3ccccc3[N+](=O)[O-])cc(=O)c2c1 | -8.58% | – |
| CCOC(=O)COn1c(=O)c(-c2ccc(Br)cc2)[n+]([O-])c2ccccc21 | -1.62% [at 46.1 µM] | – |

Source: PubChem BioAssay AID651812 (National Center for Advancing Translational Sciences (NCATS), 2012)
